14 compounds from PubChem BioAssay (NCATS) can be followed below.

What all share (assay): qHTS profiling for inhibitors of Plasmodium falciparum proliferation (AID 504749); also: nearly all actives have a fitted effect of over 60% in size
What all share (conditions): P. falciparum in erythrocytes, SYBR Green DNA, 72 h; series mostly up to 28.7 µM

One assay has as its system DIV17. In outline:
(§1)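 Parasite proliferation within erythrocytes, 72 h exposure. Endpoint: SYBR Green I fluorescence after overnight lysis at room temperature. Controls: 0.29 uM artemisinin, DMSO.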

Another assay has as its system DIV30. In outline: as §1
Another assay has as its system Dd2. In outline:
as §1

The test system of another assay is ECU. In outline: as §1
The test system of a further assay is FAB9. In short, it runs like this: as §1
The test system of a further assay is GB4. In short, it runs like this: as §1
The next assay deals with HB3. In short, it runs like this:
as §1

The subject of a further assay is ICS. In short, it runs like this: as §1
For a further assay, the system named is JCK. In outline: as §1
In another assay the test system is N140. In outline: as §1
Another assay has as its system P93_24. In outline: as §1
Another assay deals with P94_40. In outline:
as §1

The next assay relates to PAD. In outline:
as §1

The subject of a further assay is PC15. In outline:
as §1

The test system of a further assay is PC26. In short, it runs like this: as §1
A further assay deals with PC49. In short, it runs like this:
as §1

A further assay relates to SC27B. In outline: as §1
In another assay the test system is TAB109. In short, it runs like this: as §1
The test system of a further assay is TAB113. In outline: as §1
The next assay relates to TAB165. In short, it runs like this:
as §1

Inconclusive results are not listed. Active and inactive are the calls of the source. Calls follow the shape of the dose curve; as a rule, active = well fitted inhibition curve with a large enough effect; inconclusive = small, poorly fitted or top-dose-only effect; inactive = flat fitted curve, though single readings scatter.
Potency is read from the fitted curve at half-maximal effect.

`CCc1cc(C(N)=S)ccn1`: the Potency entry in the assay with DIV17, in the assay on DIV30, in the assay on Dd2, with ECU, in the assay with FAB9 and with GB4 was “inactive” in each case. Moreover, the Potency result with HB3, in the assay on ICS, in the assay with JCK, with N140, in the assay on P93_24 and in the assay with P94_40 was “inactive” in each case. The Potency entry in the assay with PAD, with PC15, with PC26, with PC49, in the assay on SC27B and in the assay on TAB109 was “inactive” in each case. In addition, the Potency entry with TAB113 and in the assay with TAB165 was “inactive” in each case.
For `Cc1noc(NS(=O)(=O)c2ccc(N)cc2)c1C`, the Potency entry in the assay on DIV17, with DIV30, in the assay on Dd2, in the assay on ECU, in the assay with FAB9 and with GB4 was “inactive” in each case. Besides, the Potency entry with HB3, with ICS, in the assay with JCK, in the assay with N140, in the assay with P93_24 and in the assay with P94_40 was “inactive” in each case. Further, the Potency entry in the assay on PAD, with PC15, with PC26, with PC49, in the assay on SC27B and in the assay on TAB109 was “inactive” throughout. The Potency result in the assay on TAB113 and in the assay on TAB165 was “inactive” each time.
Turning to `CC(C)(C#N)c1cc(Cn2cncn2)cc(C(C)(C)C#N)c1`, the Potency entry with DIV17, with DIV30, with Dd2, in the assay with ECU, with FAB9 and in the assay on GB4 was “inactive” in each case. Besides, the Potency entry in the assay with HB3, in the assay on ICS, in the assay on JCK, with N140, in the assay on P93_24 and in the assay on P94_40 was “inactive” each time. Besides, the Potency entry in the assay on PAD, in the assay on PC15, in the assay with PC26, with PC49, in the assay on SC27B and in the assay on TAB109 was “inactive” in each case. In addition, the Potency result with TAB113 and in the assay on TAB165 was “inactive” each time.
Regarding `O=C(O)c1cc(=O)[nH]c(=O)[nH]1`, the Potency entry in the assay on DIV17, with DIV30, in the assay with Dd2, in the assay on ECU, with FAB9 and in the assay on GB4 was “inactive” in each case. For the same compound, the Potency result in the assay on HB3, with ICS, in the assay on JCK, in the assay with N140, with P93_24 and in the assay on P94_40 was “inactive” throughout. The Potency entry in the assay on PAD, in the assay with PC15, in the assay on PC26, in the assay on PC49, in the assay with SC27B and in the assay on TAB109 was “inactive” each time. The Potency entry in the assay on TAB113 and in the assay with TAB165 was “inactive” each time.
`OC(Cn1cncn1)(Cn1cncn1)c1ccc(F)cc1F`: the Potency entry in the assay on DIV17, with DIV30, in the assay on Dd2, in the assay with ECU, in the assay with FAB9 and in the assay on GB4 was “inactive” in each case. Further, the Potency result with HB3, in the assay on ICS, with JCK, in the assay on N140, in the assay on P93_24 and in the assay on P94_40 was “inactive” each time. Besides, the Potency entry in the assay with PAD, in the assay on PC15, in the assay on PC26, in the assay on PC49, in the assay on SC27B and in the assay on TAB109 was “inactive” throughout. Moreover, the Potency entry in the assay with TAB113 and in the assay with TAB165 was “inactive” throughout.
`NC(=O)N1c2ccccc2CC(=O)c2ccccc21`: the Potency entry in the assay with DIV17, in the assay with DIV30, in the assay on Dd2, with ECU, in the assay on FAB9 and in the assay on GB4 was “inactive” each time. Moreover, the Potency result with HB3, in the assay on ICS, with JCK, in the assay on N140, in the assay with P93_24 and in the assay on P94_40 was “inactive” each time. Moreover, the Potency entry in the assay with PAD, in the assay on PC15, with PC26, with PC49, with SC27B and in the assay with TAB109 was “inactive” each time. Moreover, the Potency entry in the assay on TAB113 and with TAB165 was “inactive” in each case.
Consider `COc1cc([C@@H]2c3cc4c(cc3[C@H](O)[C@H]3COC(=O)[C@H]23)OCO4)cc(OC)c1OC`, for which the Potency with DIV17 is 1.69 µM (active); in the assay on DIV30, 6.75 µM (active); in the assay with Dd2 it was 2.24 µM (active); with ECU, 3.55 µM (active); in the assay with FAB9, 6.31 µM (active); with GB4, 3.38 µM (active). Moreover, the Potency was 1.78 µM (active) in the assay with HB3; 0.891 µM (active) in the assay with ICS; 2.82 µM (active) in the assay on N140; 2.24 µM (active) with P93_24; 2.51 µM (active) in the assay on P94_40; 3.55 µM (active) with PAD. The Potency in the assay on PC15 is 1.78 µM (active); in the assay with PC26 it was 8.49 µM (active); in the assay with PC49, 8.91 µM (active); in the assay with SC27B, 4.47 µM (active); in the assay with TAB109 it was 2.51 µM (active); with TAB113 it was 3.16 µM (active). Moreover, in the assay with TAB165, the Potency was 2.24 µM (active).
`Nc1[nH]c(=O)ncc1F`: the Potency result in the assay on DIV17, with DIV30, in the assay with Dd2, in the assay with ECU, in the assay with FAB9 and in the assay with GB4 was “inactive” in each case. For the same compound, the Potency result in the assay on HB3, in the assay with ICS, in the assay with JCK, in the assay with N140, in the assay with P93_24 and in the assay on P94_40 was “inactive” each time. The Potency entry with PAD, in the assay with PC15, in the assay with PC26, in the assay on PC49, with SC27B and with TAB109 was “inactive” each time. In addition, the Potency entry in the assay on TAB113 and in the assay with TAB165 was “inactive” each time.
In the case of `Cc1ncc([N+](=O)[O-])n1CCO`, the Potency entry in the assay with DIV17, in the assay on DIV30, with Dd2, with ECU, in the assay on FAB9 and in the assay with GB4 was “inactive” in each case. Further, the Potency result in the assay on HB3, with ICS, in the assay on JCK, with N140, in the assay on P93_24 and in the assay with P94_40 was “inactive” throughout. Besides, the Potency result in the assay with PAD, in the assay on PC15, in the assay on PC26, in the assay with PC49, in the assay on SC27B and with TAB109 was “inactive” throughout. Also, the Potency entry in the assay on TAB113 and in the assay on TAB165 was “inactive” each time.
For the compound `CCOC(=O)c1ccc(OC(=O)CCCCCN=C(N)N)cc1`, the Potency is 4.55 µM (active) in the assay on DIV17, 4.47 µM (active) in the assay on HB3 and 2 µM (active) with ICS. Moreover, the Potency entry in the assay with DIV30, in the assay with Dd2, with FAB9, in the assay with JCK, in the assay on P94_40 and with PC49 was “inactive” each time. Further, the Potency entry with SC27B was “inactive”.
Take `CN1CCCC(n2nc(Cc3ccc(Cl)cc3)c3ccccc3c2=O)CC1` (centres undefined): the Potency was 7.57 µM (active) in the assay with DIV17, 11.2 µM (active) in the assay on Dd2 and 8.91 µM (active) in the assay with ICS. Moreover, the Potency entry with DIV30, in the assay with FAB9, in the assay with HB3, in the assay on P94_40 and in the assay on PC49 was “inactive” each time.
For `COc1ncnc(NS(=O)(=O)c2ccc(N)cc2)c1OC`, the Potency entry in the assay on DIV17, with DIV30, with Dd2, in the assay with ECU, with FAB9 and with GB4 was “inactive” in each case. Further, the Potency result with HB3, in the assay on ICS, with JCK, in the assay on N140, with P93_24 and in the assay on P94_40 was “inactive” throughout. Moreover, the Potency result with PAD, in the assay with PC15, in the assay on PC26, with PC49, in the assay on SC27B and in the assay with TAB109 was “inactive” each time. Moreover, the Potency entry with TAB113 and in the assay with TAB165 was “inactive” each time.
Consider `CCOCC(O)COc1ccc(NC(=O)CC[S+](C)C)cc1` (centres undefined), for which the Potency result in the assay on DIV17, in the assay with DIV30, in the assay on Dd2, in the assay with ECU, in the assay on FAB9 and with GB4 was “inactive” throughout. The Potency entry in the assay on HB3, in the assay on JCK, in the assay on N140, with P93_24, in the assay on P94_40 and in the assay with PAD was “inactive” throughout. Further, the Potency entry in the assay on PC15, with PC26, with PC49, with SC27B, in the assay with TAB109 and in the assay on TAB113 was “inactive” throughout. The Potency result with TAB165 was “inactive”.
Turning to `Nc1ccc(S(=O)(=O)Nc2ccccn2)cc1`, the Potency result with DIV17, in the assay with DIV30, with Dd2, with ECU, in the assay with FAB9 and in the assay on GB4 was “inactive” throughout. For the same compound, the Potency entry in the assay on HB3, in the assay with ICS, with JCK, in the assay on N140, in the assay with PAD and in the assay with PC15 was “inactive” throughout. In addition, the Potency result with PC26, in the assay with PC49, in the assay on SC27B, in the assay with TAB109, in the assay with TAB113 and in the assay on TAB165 was “inactive” in each case.
